# Source: PubChem (Buhrlage Lab, Dana-Farber Cancer Institute and Novartis Institutes for BioMedical Research (Cambridge, Mass))
# OTUD3 inh: blocks human OTUD3 ubiquitin-rhodamine cleavage. Q5T2D3. purified OTUD3, Ub-rhodamine fluorescence, 2 h. inhibition, % at 25 µM. actives 0.7% (n = 47,000)
# UCHL1 block: blocks human UCHL1 ubiquitin-rhodamine cleavage; purified UCHL1, Ub-rhodamine cleavage fluorescence; inhibition, % at 20 µM; actives 0.2% (n = 47,000); AID 1645859
# Target sequence (P09936 whole entry, looked up): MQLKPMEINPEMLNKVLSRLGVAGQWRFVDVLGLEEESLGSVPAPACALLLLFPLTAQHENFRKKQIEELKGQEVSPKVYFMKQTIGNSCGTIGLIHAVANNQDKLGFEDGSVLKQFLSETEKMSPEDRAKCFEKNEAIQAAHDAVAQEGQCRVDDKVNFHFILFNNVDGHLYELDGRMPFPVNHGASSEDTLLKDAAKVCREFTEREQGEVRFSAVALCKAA
# USP7 block: inhibitors of human USP7 deubiquitinase | inhibition, % at 20 µM | Q93009 | purified USP7, Ub-rhodamine cleavage fluorescence | AID 1645854 | actives 0.3% (n = 47,000)
# Starred values were filed as active, the others as inactive. An excerpt weighted towards active compounds, which were near 0.83% of everything screened. Rule as the data show it: active = inhibition above about 30%; inactive = the rest.
SMILES,OTUD3 inh,UCHL1 block,USP7 block
O=C(NCc1cccnc1)c1cccn(Cc2ccc(Cl)cc2)c1=O,6.8,0.9,-5.4
CC1=C(O)C(=O)C=C2C1=CC=C1[C@@]2(C)CC[C@@]2(C)[C@@H]3C[C@](C)(C(=O)O)CC[C@]3(C)CC[C@]12C,25.7,12.1,34.8*
CCC1CC2CC3c4[nH]c5cc(OC)ccc5c4CCN(C2)C13 (stereo not given),-151.0,-42.0,-44.7
Cc1nn(C2CCCC2)c2c1C(c1ccc3c(c1)OCO3)SCC(=O)N2 (stereo not given),1.8,4.6,2.7
Cc1ccc(C)c(Cn2cccc(C(=O)Nc3ccccn3)c2=O)c1,15.2,2.4,-5.0
CC(=O)O[C@H]1[C@]2(O)C[C@]34SS[C@](CO)(C(=O)N3[C@@H]2C[C@@]12O[C@@H](C)C(C)(C)C2=O)N(C)C4=O,12.0,-1.1,8.4
CC[C@@]1(O)C[C@H](OC2CC(N(C)C)C(OC3CC(O)C(OC4CCC(=O)C(C)O4)C(C)O3)C(C)O2)c2c(cc3c(c2O)C(=O)c2c(O)ccc(O)c2C3=O)[C@H]1C(=O)OC (stereo not given in full),11.5,1.6,-2.6
CC(C)=CCCC1(C)C=Cc2c(O)c3c(c(CC=C(C)C)c2O1)OC12C(=CC4CC1C(C)(C)OC2(C/C=C(/C)C(=O)O)C4=O)C3=O (stereo not given),69.4*,15.4,66.9*
CN=C(N)NCCC/C=C/CCC[C@H](C)C[C@H](C)C1OC(=O)C(C)C(O)/C=C/C(C)C(O)CC(O)C(C)C(O)CCC(C)C(O)CC2(O)OC(CC(OC(=O)CC(=O)O)CC(O)CC(O)C(C)C(O)/C=C/C=C/C1C)CC(O)C2O (stereo not given in full),-14.4,5.0,-12.8
Cc1nc(CN2CC[C@H]3CO[C@H](CNc4ncccn4)[C@H]3C2)cs1,2.6,0.0,0.5
O=C1c2c(O)c(Cl)cc3c2[C@@]2(Oc4cc(Cl)c(O)c5c4[C@]3(O2)[C@@H]2O[C@@H]2C5=O)[C@@H]2O[C@H]12,83.5*,92.1*,92.9*
CC(C)=CCOC(C)(C)[C@H]1OC2CC[C@@]3(C)C(CCC4Cc5c([nH]c6ccccc56)[C@@]43C)C23OC3[C@@H]1O (stereo not given in full),60.9*,7.1,39.3*
